The source of these data is ChEMBL document CHEMBL3988442, “University of Dundee, Small-Polar-MMV Screening Library” (2021).

For this assay, the target named is Shiga toxin 2 (Escherichia coli O157:H7) (UniProt P09385+P09386). The experiment in a line: E. coli 0.157:H7 Shiga Toxin SOP - stx2 screening assay. The assay is classed as functional. Also on record: scale not given: direction of the effect not stated beside the values. The conditions noted are these: 30 µM.
As to `Cc1nc2n(n1)CC(Nc1cc(C(F)(F)F)nc3ncnn13)CC2` (stereo not given), the Percent Effect was -1.67%. Then `CC(NCc1c(C(C)C)nn(C)c1N1CCOCC1)C(N)=O` (stereo not given), with -49.6%; and `Cc1cc(CNC(=O)N2CCN(c3ccccc3)CC2)no1`, with -2.24%. In the case of `O=C(c1n[nH]c(=O)c2ccccc12)N1CCCCC1c1ccn[nH]1` (stereo not given) it was 17.2%.

`COc1ccc(Cl)cc1NCC(=O)NCCc1ccccn1`: the Percent Effect was determined as 25.8%. With `CCN1CCCn2c(nc(CNC(=O)c3ccsc3)cc2=O)C1`, the Percent Effect turned out to be 11.3%.

In the case of `O=C(c1cccnc1-n1cncn1)N1CCc2ccccc2C1`, the Percent Effect is -9.55%.

Take `CN(C)C(=O)CS(=O)(=O)Cc1cc(Cl)c2c(c1)OCCCO2`: the Percent Effect amounted to 29.6%. Then `CN1N=C(C(=O)N2CCCC(CCc3c(F)cccc3F)C2)CCC1=O` (stereo not given), with 9.43%; and `O=C(NCCc1nnc2n1CCC2)NCC1(c2cccc(F)c2)CC1`, with 4.87%; and `N#Cc1ccc(C(=O)N2CCn3c(Cn4cccn4)cnc3C2)cc1`, with 0.128%. `OCC1CCCN1c1cc(NCc2ccc(Cl)s2)ncn1` (stereo not given): the Percent Effect is -31.6%. Then `CCc1n[nH]c(C2CN(CCc3cccs3)CCO2)n1` (stereo not given), with -38.7%. Then `CCOCC1CN(Cc2cccc(C#N)c2)Cc2nccn2C1` (stereo not given), with -10.3%; and `CCn1ccnc1CN1CCCN(C(=O)c2cc(Cl)c[nH]2)CC1`, with -18.9%; and `Cc1cc(C)c(CNC(=O)NCc2ccc3c(c2)CCC3)c(=O)[nH]1`, with 32.4%. Then `CC(=O)N1CCN(c2cc(C3CN(C)CCO3)nc(C)n2)CC1` (stereo not given), with -24.3%; and `CCc1nnc(CN(C)c2nc(C3CCCC3)nc3c2cnn3C)o1`, with 13.2%. As to `Cc1ccc(CNC(=O)Cn2ncc3c2c(C)nn3C)cc1`, the Percent Effect was -20.9%.

Regarding `O=C(c1cccnc1)N1C[C@@H]2CC[C@H](C1)N(Cc1cccc(Cl)c1F)C2`, the Percent Effect is -10.5%.

Take `COc1cc(NC(=O)c2ccccc2F)c(C(=O)N(C)C)cc1OC`: the Percent Effect was -68.8%. Then `CNC(=O)c1cc2c(nc1NC(C)C)CCN(C(=O)NC(C)C)CC2`, with 0.412%; and `Cn1nnc2cc(C(=O)N3CCCC3Cc3ccccc3)ccc21` (stereo not given), with -54.6%. As to `CO[C@@H]1CCN(C(=O)c2ccccn2)[C@H]1Cc1ccccc1`, the Percent Effect was found to be 4.36%. In the case of `Cc1c(I)cccc1C(=O)NCC1(CO)CC1` it was 0.906%; in that of `COc1cc2cc(C(=O)N[C@@H](C)C(=O)O)n(C)c2c(OC)c1OC`, -30.8%; in that of `Cc1ccc(CN2CCCC3(CCN(S(=O)(=O)N(C)C)C3)C2)o1` (stereo not given), 10.6%. Consider `Cc1nc(CN2CCOC(c3nc(C(C)C)n[nH]3)C2)oc1C` (stereo not given), for which the Percent Effect was -9.33%.

As for `CCc1csc(C2CCCN(C(=O)c3ccc(OC)nn3)C2)n1` (stereo not given), the Percent Effect came out at 14.7%. As to `COCC(=O)NCCn1ccc2c(OC)cccc21`, the Percent Effect was -26.2%. In the case of `CCc1nccn1C1CCCN(C(=O)c2cnc3ccccc3n2)C1` (stereo not given) it was 11.4%; in that of `CC(=O)N1CC(=O)N(c2ccccc2)CC12CCN(Cc1nccs1)C2` (stereo not given), -17.5%; in that of `CCc1ccc(C(=O)N2CCCC(c3noc(CC)n3)C2)o1` (stereo not given), 10.6%. As to `COCCc1noc(CN2CCCCC2Cn2cc(C)cn2)n1` (stereo not given), the Percent Effect came to 9.7%. For the molecule `O=C(CN1CCCC1Cn1cncn1)NCCc1c(F)cccc1F` (stereo not given), the Percent Effect was -12.5%. As to `O=C1CCCCN1Cc1cccc(NC(=O)N2CCSCC2)c1`, the Percent Effect was -1.06%. In the case of `CS(=O)(=O)N1CCN(CC(O)COc2ccc(F)cc2)CC1` (stereo not given) it was 26.7%; in that of `CCCN(CC)C(=O)c1cc2c(c3ccccc3n2C)n1C(=O)N(C)C`, 2.44%; in that of `Cc1nccn1-c1cc(CNC(=O)CCNC(=O)C2CCCC2)ccn1`, 1.23%. Then `Cc1cnn(CCNCC(O)COc2ccc(C#N)cc2)c1` (stereo not given), with -30.5%.
